# Screening data from PubChem.
# The list is not random: actives were taken first. Their share in the collection is about 3.8%.
# TIM10 inh – growth inhibitors of TIM10 yeast strain; S. cerevisiae TIM10 strain growth, BacTiter-Glo luminescence, 24 h; inhibition, % at 10 µM; hit rate 1.4% among 330,000;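 active means inhibition of 40% or more at the single tested concentration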;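 further: wild-type TIM10 isogenic control strain grown at permissive 25 °C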
# tim23-1 inh – inhibits growth of tim23-1 mutant yeast | S. cerevisiae tim23-1 growth, BacTiter-Glo luminescence, 24 h | inhibition, % at 20 µM | hit rate 1.3% among 330,000 | AID 463212;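 active means growth inhibition of the mutant yeast at or above 50%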;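 further: temperature-sensitive mutant grown at 25 °C; plate controls were DMSO-treated mutant yeast for no effect and medium wells lacking yeast for full effect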
# NLRP3 yeast inh – NALP3 inhibition in yeast; hit rate 0.39% among 330,000; Yeast reconstituted NLRP3/ASC/caspase-1, beta-gal luminescence, 24 h; inhibition, % at 10 µM;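 active means inhibition of 50% or more; inactive means inhibition below 50%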;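 further: plate controls were induced DMSO wells for no effect and uninduced yeast grown without galactose for full effect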
# tim10-1 inh – growth inhibitors of tim10-1 mutant yeast; inhibition, % at 20 µM; S. cerevisiae tim10-1 ts strain growth, BacTiter-Glo, 24 h; hit rate 2.2% among 330,000; AID 463190;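 active means inhibition of at least 40%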;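 further: mutant grown at 25 °C; 0% = DMSO wells with yeast and 100% = wells holding no yeast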
# CR mimetic SO – lowers age-related superoxide in aged yeast cells | S. cerevisiae aged cells, superoxide DHE fluorescence; stronger effect = lower value | superoxide response (% of plate mean), % at 10 µM | hit rate 0.18% among 330,000 | AID 2690;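 active means superoxide response under a set limit, about three screen SD below normal, cut at about 65% in these data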;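 further: yeast aged for seven days with compound at 30 °C before DHE staining; 100% = average MFI of all compound-treated wells on the plate with controls excluded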
# tim10-1 conf – tim10-1 yeast growth inhibition, confirmed | shares compounds with tim10-1 inh | inhibition, % at 20 µM | hit rate 56% among 7,400 | AID 463213 | S. cerevisiae tim10-1 ts strain growth, BacTiter-Glo, 24 h;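 active means inhibition of yeast growth at or above a set limit in either of two repeat tests at 20 µM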;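 further: tim10-1 mutant grown at permissive 25 °C to find synthetic lethal compounds; 0% = DMSO yeast wells and 100% = medium wells without yeast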
# The depositor's hits bear a star; nt = no result shown.
SMILES,TIM10 inh,tim23-1 inh,NLRP3 yeast inh,tim10-1 inh,CR mimetic SO,tim10-1 conf
COCCN1Cc2cccc(C(=O)Nc3ccc(C)cc3)c2C1=O,17.3,23.2,13.4,43.4*,94.9,28.1
CCOC(=O)/C(C#N)=C/c1cc(C)n(-c2ccccc2)c1C,-16.3,12.2,14.2,-2.7,96.3,nt
c1ccc(Oc2nc(Oc3ccccc3)nc(N3CCOCC3)n2)cc1,6.2,26.9,14.0,39.6,102.8,nt
CCOc1cccc(-c2nnc3sc(C4CCCCC4)nn23)c1,30.8,39.6,-19.8,41.1*,102.1,13.4
O=C(NCCCCc1ccccc1)c1ccccc1,-15.3,16.5,36.9,-1.4,88.8,nt
Cc1cccc(Nc2ncccc2C(=O)NCc2cccs2)c1C,37.5,40.6,5.9,52.1*,96.1,34.5*
COc1ccc(C)cc1NC(=O)CSc1nnc(-c2ccco2)n1Cc1ccco1,2.2,9.7,-4.8,20.0,98.1,nt
COc1ccc(C(=O)c2sc3nc(-c4ccccc4)ccc3c2N)cc1,4.6,20.2,14.0,45.4*,102.1,19.1
CCOC(=O)c1c(NC(=O)COC(=O)c2nccnc2N)sc(C(=O)N(C)C)c1C,1.5,7.6,17.8,-5.1,102.3,nt
CC(C)c1ccc(-c2cc(C(=O)N3N=C(C(F)F)CC3(O)C(F)F)c3ccccc3n2)cc1 (stereo unspecified),24.7,37.1,14.3,41.3*,86.7,27.4
CSc1nc(-c2ccccc2)cn1-c1ccc(NC(C)=O)cc1,15.2,35.7,17.4,45.8*,108.9,31.2*
N#Cc1c(N)nc2c(c1-c1ccccc1)CCCC2,31.6,7.4,-3.4,29.7,101.4,nt
C=CC[C@@H]1Cc2c(Br)ccc(Br)c2[C@@H](CC=C)N1,-1.9,29.3,9.3,40.5*,106.1,27.9
O=C(NCCc1ccccc1)c1ccccc1F,7.8,-1.1,-9.5,11.7,108.5,nt
CCOCCCNC(=O)c1cn(C)c2ccc(S(=O)(=O)N3CCCC3)cc2c1=O,4.8,-9.0,11.3,-6.2,88.7,nt
O=C(CN1CCN(S(=O)(=O)c2ccc(Cl)cc2)CC1)Nc1ccc2c(c1)OCO2,-6.1,31.9,10.0,33.7,106.2,nt
CCN(C(=O)CN1C(=O)S/C(=C\C=C\c2ccccc2)C1=O)C1CCS(=O)(=O)C1 (stereo unspecified),5.4,-4.4,1.0,-8.2,90.3,nt
CCC(C)c1ccccc1NC(=O)COC(=O)C1=NN(c2ccccc2)C(=O)CC1 (stereo unspecified),0.6,-1.6,-5.8,-4.3,126.5,nt
COCCN(CCOC)c1nc(-c2ccccc2)nc2ccccc12,-12.1,27.4,33.1,5.9,100.8,nt
Clc1ccc(C2=NN(c3ccccc3)C(c3ccco3)C2)cc1 (stereo unspecified),3.9,5.3,-2.6,5.0,73.4,nt
O=C(CSc1nc2ccccc2[nH]1)N1c2ccccc2Sc2ccccc21,26.4,36.7,5.3,45.5*,104.9,19.9
O=C(OCc1ccc([N+](=O)[O-])cc1)C1CC(=O)N(CCc2ccccc2)C1 (stereo unspecified),18.2,27.3,2.7,43.3*,126.6,17.4
COc1ccc(-c2cn3c(C)c(C(=O)N4CCc5ccccc5C4)sc3n2)cc1,25.3,42.9,27.8,42.7*,85.3,37.5*
CSc1ccc(CCNC(=O)c2cccc3c2C(=O)N(C2CCCCC2)C3)cc1,22.8,36.4,15.1,41.9*,83.3,17.6
CCCCc1ccc(NC(=S)NCc2cccc(OC)c2)cc1,32.6,17.4,13.3,43.7*,84.9,29.7
SMILES,TIM10 inh,tim23-1 inh,NLRP3 yeast inh,tim10-1 inh,CR mimetic SO,tim10-1 conf
Cc1cc(NC(=O)c2cccc(S(=O)(=O)Nc3cccc(C(=O)O)c3)c2)no1,2.0,-7.4,0.4,-0.7,97.1,nt
CN1c2ccc(Cl)cc2C(=O)NC1C1CC=CCC1 (stereo unspecified),13.9,18.2,7.6,18.2,95.2,nt
Cc1ccc(CCNC(=O)c2sc3nc4n(c(=O)c3c2C)CCC4)cc1,-5.9,12.3,9.7,18.0,88.5,nt
CCOC(=O)/C=C/C(=O)OCC(=O)Nc1ccc([N+](=O)[O-])cc1,19.0,39.7,-19.8,42.6*,79.8,58.7*
CCCCNC(=S)NCc1ccc2[nH]c3c(c2c1)CCCC3,33.4,49.2,14.1,40.2*,104.1,10.4
C[C@]12CCC3C(CC=C4C[C@@H](O)CC[C@@]43C)C1CCC2[C@]1(C)CCC(=O)O1 (stereo partly specified),1.3,-2.9,4.2,15.9,89.6,nt
C/C(=N\NC(N)=S)C12CC3CC(CC(C3)C1)C2,26.4,46.2,11.5,43.4*,85.3,-21.2
CC(C)c1cc(C(C)C)c(S(=O)(=O)NNC(=O)c2ccncc2)c(C(C)C)c1,33.3,36.6,-4.9,49.8*,121.5,21.2
N#C/C(=C\c1c[nH]c2ccccc12)C(=O)NC1CC1,15.7,14.0,10.6,0.3,92.3,nt
Cc1ccc(C)c(S(=O)(=O)N2CCN(C(=O)[C@@H]3CCCN3C(=O)c3cccs3)CC2)c1,-2.6,3.4,11.4,-7.8,89.2,nt
Cn1c(=O)c2c(nc(Oc3ccc(-c4ccccc4)cc3)n2C)n(C)c1=O,19.0,13.9,30.0,40.1*,98.7,4.8
C=CCn1c(=O)c2ccccc2n2nnc(C(=O)OCC)c12,-16.7,-14.7,14.2,-13.4,89.8,nt
CC(NC(=O)Nc1cccc([N+](=O)[O-])c1)(C(F)(F)F)C(F)(F)F,22.3,40.4,14.9,41.6*,124.2,33.5*
Nc1cc(=O)[nH]c(=O)n1CCCc1ccccc1,nt,nt,nt,nt,111.9,nt
CC1CCC2(CC1)NC(=O)N(CC(=O)N1CC(C)CC(C)C1)C2=O (stereo unspecified),-0.2,14.5,9.4,-0.7,109.2,nt
COC(=O)C1=C(C)NC(=O)NC1c1ccc2c(c1)OCO2 (stereo unspecified),5.4,-2.1,16.7,6.4,94.5,nt
CCCCn1c(=O)[nH]c(=O)c2c1nc(-c1cc(Br)c(OCC)c(OC)c1)n2C,-8.8,-12.4,12.8,-20.2,112.3,nt
CCOc1ccc(C(=O)c2ccc([N+](=O)[O-])cc2Cl)cc1,-5.0,32.0,31.5,28.1,101.6,nt
O=C(NC(=S)NC1C2CC3CC(C2)CC1C3)C12CC3CC(CC(C3)C1)C2 (stereo unspecified),38.9,35.1,-0.3,45.9*,97.5,15.4
CC(NC(=O)c1ccc(F)cc1)c1nc2ccccc2n1Cc1ccccc1F (stereo unspecified),7.5,27.3,4.0,42.4*,94.1,29.4*
NS(=O)(=O)c1ccc(NCc2ccccc2OCc2ccc(F)cc2)cc1,8.7,38.1,1.2,43.9*,82.2,19.3
COC(=O)C1=C(C(=O)OC)[C@@H]2N(C)c3ccccc3[C@@]23C[C@@H](C(=O)OC)N(C(=O)c2cccs2)C3=N1,27.0,20.5,2.8,16.9,89.0,nt
CCc1ccc(N2C(=O)CC(N3CCC(C(=O)OC)CC3)C2=O)cc1 (stereo unspecified),10.8,21.9,15.0,42.5*,115.0,42.4*
Cc1occc1C(=O)N/N=C/c1ccc(OCc2ccccc2)cc1,5.2,17.1,17.4,-9.8,101.0,nt
COc1cc(CN2c3ccccc3C(=O)CS2(=O)=O)cc(OC)c1,7.2,43.4,nt,25.8,89.6,nt
